Results: ChEMBL document CHEMBL3988442, “University of Dundee, Small-Polar-MMV Screening Library” (2021)
In all, about 69,000 compounds went through this assay and about 950 (1.4%) showed an effect of 50% or more. What follows is part of a selection rich in strong results, with near analogues and random picks from the rest.

test system: Mycobacterium tuberculosis; assay: Cornell M. t heat shock assay; assay type: functional, organism-based; parameters: dose or concentration left out as unconfirmed; further: in the data most compounds retested in dose-response had high values

SMILES	Percent Effect
COCCCNC(=O)CN(C)C(=O)c1cc(C)ccc1O	5.458%
CC(C)N1CCO[C@H]2CN(C(=O)c3ccccn3)C[C@H]21.O=C(O)C(F)(F)F.O=C(O)C(F)(F)F	-26.06%
Cc1nc(CN2C[C@@H](CN3CCOCC3)[C@@H](CO)C2)c2ccccn12	1.211%
CNC(=O)COC1COC2(CCN(Cc3cccnc3)CC2)C1.O=C(O)C(F)(F)F (stereo not drawn)	22.59%
O=C1CSc2ccccc2N1CC(=O)N1CCCCC1c1nccs1 (stereo not drawn)	95.25%
CC(c1ccco1)N(C)Cc1cccc(C(=O)Nc2nccn2C)c1 (stereo not drawn)	105%
O=C(Nc1cc(Cl)ccn1)c1nc(N2CCCC2)ncc1Cl	5.327%
CC(NCc1ccc(OCc2nccn2C)cc1)c1cccnc1 (stereo not drawn)	-26.18%
O=C(NCC1CC1)C1CN(c2ncccn2)Cc2ccnn2C1.O=C(O)C(F)(F)F.O=C(O)C(F)(F)F (stereo not drawn)	12.91%
CN(C)C(=O)N1C[C@@H]2CC[C@H](C1)N(C(=O)c1cccc(N(C)C)c1)C2	-44.86%
CS(=O)(=O)NCc1cc(=O)n2c(n1)CN(CC1CC1)CCC2.O=C(O)C(F)(F)F	5.307%
CN(Cc1cn2c(n1)CN(c1ncc(F)cn1)CC2)Cc1ccco1.O=C(O)C(F)(F)F.O=C(O)C(F)(F)F	8.494%
COc1cccc(S(=O)(=O)NC(=O)CCC2CCCC2)c1	97.07%
CN(C(=O)C(c1c(F)cccc1Cl)N(C)C)c1nccs1 (stereo not drawn)	-3.774%
COCCNS(=O)(=O)c1cccc2c1CN(C(=O)c1cnccn1)CC2	3.399%
Cc1nc(CNCC2Cn3nncc3CO2)cs1.O=C(O)C(F)(F)F (stereo not drawn)	3.892%
O[C@@H]1CN(Cc2cccnc2)C[C@H]1Oc1ccccc1	-6.962%
OCCOc1cc(F)ccc1NCc1cccc(F)c1F	-41.85%
Cc1nc(N)cc(N2CCCC(COc3cccc(F)c3)C2)n1 (stereo not drawn)	95.51%
CCc1cc(N2CCC(NC(=O)CCC3CCCO3)CC2)ncn1 (stereo not drawn)	-18.51%
COCCNc1nc2c(c(NCc3ccncc3)n1)CCNCC2	-8.417%
Cc1cc(N2CCC(CO)(CC3CCCCO3)CC2)nc2ccccc12 (stereo not drawn)	3.069%

SMILES	Percent Effect
Cl.NC(=O)COc1ccc(CNCc2ccc(F)cc2)cc1	-18.87%
Cn1nc(COc2cccnc2)c2c1CCN(c1cnccn1)C2.O=CO.O=CO	1.293%
COc1cccc(CNCCNS(=O)(=O)Cc2ccccc2)c1	-28.9%
CC(Nc1nc(-c2ccncc2)nc2c1CCNC2)c1ccccc1 (stereo not drawn)	18.8%
Cc1ccc(S(=O)(=O)N2CCN(CCCn3ccnc3)CC2)cc1	15.57%
Cc1cc(C)n(CC(=O)NC(Cc2ccsc2)c2ccccn2)c(=O)n1.Cl (stereo not drawn)	93.95%
O=C(O)C(F)(F)F.O=C(O)C(F)(F)F.c1cnc(N2CCC3(COCCN(CC4CCOCC4)C3)C2)nc1 (stereo not drawn)	-23.85%
CN1Cc2cnn(CC3CCCC3)c2C(COCC2CC2)C1.O=C(O)C(F)(F)F.O=C(O)C(F)(F)F (stereo not drawn)	-36.29%
CNC(=O)[C@H]1CO[C@H]2CCN(c3ncc(F)cn3)C[C@H]2C1.O=C(O)C(F)(F)F	-11.38%
Cc1ccc(-c2cc(-c3c(C)nn(CCO)c3C)c(C#N)c(N)n2)cc1	10.03%
Fc1ccccc1CN1CCC(c2noc(-c3ccccn3)n2)CC1	13.63%
CCc1cc(=O)[nH]c(SCc2ccccn2)n1	70.99%
O=C(O)C(F)(F)F.O=C(O)C(F)(F)F.c1cnn(CCCO[C@@H]2CN(C3CCOCC3)[C@@H]3CCCO[C@@H]32)c1	-22.39%
CC(C)OCc1ncn2c1CN(Cc1ccc(F)cc1)CCC2.O=C(O)C(F)(F)F	-13.8%
CCc1cc(NCCCNS(C)(=O)=O)nc(-c2ccccn2)n1	56.84%
CNC(=O)[C@H]1C[C@@H]2CN(Cc3ccc(C)cc3)C[C@H]1O2.O=C(O)C(F)(F)F	33.5%
Cl.Cl.c1cncc(OC[C@@H]2CCC[C@@]23CNCCO3)c1	-0.8406%
COc1ccccc1C(=O)N1CC(=O)N(CC2CC2)CC(O)C1 (stereo not drawn)	43.16%
CN(C)[C@H]1CCN(c2ccnc(C(=O)NCc3ccco3)c2)C1	19.62%
Cc1ccc(C(C)N(C)Cc2nc3c(cnn3C)c(=O)[nH]2)s1 (stereo not drawn)	59.53%
CN(C)C(CNC(=O)c1cc2c([nH]c1=O)CCCC2=O)c1ccsc1 (stereo not drawn)	-5.178%
Cc1nc(NC(C)C)nc2c1CN(Cc1cccs1)CC2	99.87%

SMILES	Percent Effect
O=C(O)C1(Oc2ccc3c(c2)OCO3)CCN(C2CCOCC2)CC1	-2.757%
Fc1ccccc1C(CNc1ccncn1)N1CCCC1 (stereo not drawn)	-9.26%
Cc1cc(C(=O)NCc2ccco2)nn1C	12.62%
CC(C)NC(=O)CC1COC2(CCN(Cc3cccnc3)CC2)C1.O=C(O)C(F)(F)F.O=C(O)C(F)(F)F (stereo not drawn)	-3.493%
Cc1ccc2c(c1)OCCCC2NC1CCN(C)CC1 (stereo not drawn)	11.02%
Cc1ccc(CNC2CCCc3c2cnn3Cc2ccccc2)s1.Cl (stereo not drawn)	52.93%
Cc1cc(C(F)(F)F)n2nc(C3CCCN3C3CCSCC3)cc2n1.O=C(O)CC(O)(CC(=O)O)C(=O)O (stereo not drawn)	-13.15%
CNC[C@H]1CC[C@H](c2cc(CN(C)S(=O)(=O)N(C)C)n(C)n2)CC1.Cl	-16.56%
Cc1cc(C)n(C2CCN(Cc3nc4ccccc4n3C)CC2)n1	-15.39%
CCOCCOC(C)C(=O)Nc1nccn1Cc1ccccc1 (stereo not drawn)	28.47%
O=C(Nc1cccnc1)[C@H]1CO[C@H]2CCNC[C@H]2C1.O=C(O)C(F)(F)F.O=C(O)C(F)(F)F	-15.71%
COCCNC(=O)[C@H]1CN(Cc2sccc2C)C[C@H]2OCC[C@@H]12.O=C(O)C(F)(F)F	-45.09%
CNC(=O)NCC1CCC2(CCN(C(=O)c3cccnc3)CC2)CO1.O=C(O)C(F)(F)F (stereo not drawn)	9.868%
Cc1csc(C(Cc2ccsc2)NC(=O)Cn2cccnc2=O)n1 (stereo not drawn)	-16.84%
CCCS(=O)(=O)NCc1ncc(C)c(OC)c1C	51.82%
Cc1cc(C(=O)N2CCO[C@H]3[C@H](OCCN(C)C)CC[C@@H]32)c(C)[nH]1.O=C(O)C(F)(F)F	-25.69%
O=C(CCN1CCC(C(=O)c2cc(F)ccc2F)CC1)NC1CC1	-9.281%
Cc1nc(NCc2cccc(F)c2)cc(C2CCNCC2)n1.Cl	-3.606%
CC(Cn1cccn1)NCc1csc(COc2ccc(F)cc2)n1 (stereo not drawn)	104%
CC1CN(CC2CCCCC2)CCN1c1ccc2nncn2n1 (stereo not drawn)	16.09%
CN1CCCCC1c1ncc2c(n1)CCN(Cc1ccc(F)cc1)C2 (stereo not drawn)	35.62%
CCCN(C(=O)c1ccncc1)c1nc2c(s1)CCc1c-2cnn1C	61.93%

SMILES	Percent Effect
Cc1ccc(N2CCC(c3cc(Cc4ccccc4)n[nH]3)CC2)nn1	6.303%
COC(=O)N1CCC(Nc2cccc(F)c2C(C)=O)C1 (stereo not drawn)	10.56%
Cn1c(N2CCOCC2)nc2cc(C(=O)N3CCCOCC3)ccc21	-23.59%
Cc1cc(C)n(CC2CCCN2C(=O)c2cccnc2N(C)C)n1 (stereo not drawn)	-10.54%
CC(C)N1CCC2(CCCNC2)C1=O.Cl (stereo not drawn)	-7.448%
CCN1CCC2(CC1)CC(NCc1cccs1)c1ccccc1O2.O=C(O)C(F)(F)F.O=C(O)C(F)(F)F (stereo not drawn)	-24.55%
COCC1c2nnn(CC3CC3)c2CCN1C(=O)c1cc(C)[nH]c1C (stereo not drawn)	70.57%
NC(=O)c1ccc(CN2C(=O)C3(CCNCC3)Nc3ccccc32)cc1	0.2477%
c1ccc(-c2nc(CNCCn3cccn3)cs2)nc1	-25.33%
CCOCC1CN(C(=O)c2cscn2)Cc2cn(C)nc21.O=C(O)C(F)(F)F (stereo not drawn)	-37.83%
CCN(CC)c1ccc(NC(=O)NCC2CCOC2)cn1 (stereo not drawn)	3.627%
Cl.Clc1cccc(N[C@H]2CCCN[C@H]2Cc2ccccc2)c1	104.4%
O=C(O)C(F)(F)F.O=C(c1cnccn1)N1C[C@@H](OCc2cccnc2)[C@H]2OCCC[C@H]21	-23.96%
CO[C@H]1C(=O)N(C)C2(CCNCC2)[C@@H]1C(=O)Nc1ccccc1	47.74%
CNC(=O)CN1CC[C@H]2CN(C(=O)c3ccc(C)cc3)C[C@H]2C1.O=C(O)C(F)(F)F	-25.29%
Cc1ccc(CN2CC[C@H]3OCC[C@@H](C(=O)NC4CC4)[C@@H]3C2)o1.O=C(O)C(F)(F)F	-2.405%
COCCN(CC1CC1)c1nc(CCN)nc2sc(C)c(C)c12	9.263%
Cc1nc(C)c(C(C)NCc2cnc(N3CCOCC3)nc2)s1.Cl (stereo not drawn)	-16.16%
O=C(O)C(F)(F)F.O=C1[C@H]2CN(Cc3nccs3)C[C@H]2CN1c1ccsc1	28.97%
Cc1oc(-c2ccccc2)nc1CC(=O)NC1=NCCS1	20.62%
CN1CC2(CCN(CC3CC3)CC2)COc2ccccc2S1(=O)=O.O=C(O)C(F)(F)F	-26.67%
O=C(CNc1cccc(S(=O)(=O)C(F)F)c1)NCc1ccco1	18.67%
